This is a sample that favours compounds with a hit; in the whole collection about 2.4% have one here.
D2 PAM-1: human D2 receptor positive allosteric modulation; P14416; DiscoveRx D2 beta-arrestin cells, luminescence, 90 min; 100% = 57 uM dopamine signal; potentiation, % (test concentration not listed); 0.23% of 360,000 active; in the data active means potentiation above about 50%; inconclusive means mostly about 30% to 49%
Target sequence (P14416 whole entry, looked up): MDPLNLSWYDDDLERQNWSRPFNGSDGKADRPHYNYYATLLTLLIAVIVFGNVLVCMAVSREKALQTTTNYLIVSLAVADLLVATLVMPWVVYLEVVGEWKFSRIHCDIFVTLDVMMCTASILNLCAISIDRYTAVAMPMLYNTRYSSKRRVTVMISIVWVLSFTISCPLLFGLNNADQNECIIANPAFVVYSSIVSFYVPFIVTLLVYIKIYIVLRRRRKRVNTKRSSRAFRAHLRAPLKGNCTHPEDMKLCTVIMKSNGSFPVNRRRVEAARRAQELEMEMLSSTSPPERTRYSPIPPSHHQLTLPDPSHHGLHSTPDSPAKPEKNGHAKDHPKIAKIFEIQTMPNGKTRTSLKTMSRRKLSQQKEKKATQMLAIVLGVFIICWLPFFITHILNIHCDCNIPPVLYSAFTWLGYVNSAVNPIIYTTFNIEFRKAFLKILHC
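PathHunter beta-arrestin assay in DiscoveRx D2 cells. Compounds were added with an EC20 of dopamine (50 nM final) for 90 min at 37 deg C. Luminescence was read 1 h after detection reagent, with 57 uM dopamine as the EC100 control.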
D2 ag-1: agonists of human D2 dopamine receptor; P14416; HEK293 T-REx D2 cells, calcium flux agonist mode; activation, % at 2 µM; 0.53% of 340,000 active;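 active means activation over 3 SD above normal in the single-dose calcium agonist read, cut at about 30% in these data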; further: 0% is about no effect
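Agonism is scored from calcium flux in a force-coupled, inducible HEK293 cell line expressing D2, read kinetically for 180 s after compound addition against dopamine controls.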
D2 PAM-2: D2 dopamine receptor (human) potentiation | potentiation, % at 10 µM | 0.34% of 340,000 active | HEK293 T-REx D2, calcium flux, EC20 dopamine potentiation | P14416;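 active means potentiation over 3 SD above the plate norm, cut at about 30% in these data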; further: 0% is about no effect
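Potentiation of an EC20 dopamine calcium response is measured in a force-coupled, tetracycline-inducible Hek293 Trex D2 line. Compound-only kinetic reads over 180 s flag agonists before dopamine addition.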
D2 ag-2: human D2 receptor agonism in beta-arrestin assay. P14416. DiscoveRx PathHunter D2 beta-arrestin, luminescence, 90 min; 100% = 57 uM dopamine signal. activation, % (concentration not given with the values). 0.084% of 360,000 active. AID 624465; in the data active means activation above about 40%; inconclusive means between about 15% and that limit
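Agonist mode: compounds alone added to overnight-plated D2 PathHunter cells for 90 min at 37 C, with 57 uM final dopamine (EC100) defining full response. Beta-arrestin recruitment detected by chemiluminescent reagent, read after 1 h at ambient temperature.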
D2 antag: antagonists of human D2 dopamine receptor. P14416. 2% of 340,000 active. inhibition, % at 10 µM. HEK293 TREx D2 cells, calcium flux, dopamine EC80; in the data active means inhibition above about 30%; inactive means below that, where a call was filed; further: 0% is about no effect
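Cells plated overnight at 30 C with tetracycline; no-wash calcium dye, 30–90 min RT; 10 s baseline; compound pinned; 180 s read; EC80 dopamine added; another 180 s read.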
* marks the source's active call; other numbers are inactive results; u = inconclusive; x = no result given; ! = not active in a repeat.

SMILES | D2 PAM-1 | D2 ag-1 | D2 PAM-2 | D2 ag-2 | D2 antag
Oc1ccccc1N1CCN(CC(O)COC2CCCc3ccccc32)CC1 (stereo unspecified) | -7.9 | 10.9 | -21.7 | -1.3 | 40.1*
O=C(CC1OC(=O)c2ccccc21)Nc1cc(Cl)ccc1N1CCOCC1 (stereo unspecified) | -0.7 | x | x | -4.9 | x
COc1ccc(C)cc1NC(=O)C(NS(=O)(=O)c1cccs1)c1ccccc1 (stereo unspecified) | x | x | -0.2 | x | x
O=C(CSc1ncc(-c2ccccc2)nn1)NCc1ccco1 | -5.3 | 0.3 | -4.4 | -0.7 | 18.0
CN1C(C(=O)Nc2ccc(OC(F)(F)F)cc2)=CC(c2ccc3c(c2)OCO3)=NS1(=O)=O | -2.2 | 0.0 | 75.3*! | 2.2 | -19.8
Clc1ccccc1N1CCN(Cc2ccc(Br)o2)CC1 | -14.2 | x | x | 0.7 | x
CC(C)CC(NC(N)=O)C(=O)NCc1ccccc1Cl (stereo unspecified) | -3.5 | -0.1 | 37.9* | 1.2 | 4.1
Cc1ccccc1OCCCn1c(CCNC(=O)C2CCCCC2)nc2ccccc21 | x | 1.7 | -22.4 | x | x
O=C(c1ccco1)N1CCN(C(=S)Nc2ccc(F)cc2)CC1 | -5.3 | 0.1 | 5.9 | -1.4 | 6.1
CN(Cc1ccccc1)C1(CNC(=O)CCC(F)(F)F)Cc2ccccc2C1 | -36.3 | -2.2 | -7.0 | -2.8 | -12.6
CC1CCN(C(=O)c2ccc(Br)c(S(=O)(=O)N3CCOCC3)c2)CC1 | -3.9 | -0.1 | -3.0 | -1.5 | -15.3
CNCCC=C1c2ccccc2C=Cc2ccccc21 | -34.1 | x | x | -8.2 | x
CC1=C(C(=O)OCc2ccccc2)C(c2ccc(C)cc2)NC(=O)N1 (stereo unspecified) | -9.9 | x | x | 3.6 | x
CS(=O)(=O)N1CCC(C(=O)Nc2ccc(OCc3ccccc3)cc2)CC1 | -0.7 | 0.6 | 7.7 | -1.5 | 45.5*
COc1ccc(-c2[nH]c(-c3cccc(OC)c3)nc2SCC(=O)NCc2ccco2)cc1 | -6.4 | -0.6 | -20.7 | 0.3 | 39.0*
COC(=O)[C@]1(CC(C)C)N[C@H](c2ccc(-c3ccc(F)cc3)cc2)[C@@H]2C(=O)N(C)C(=O)[C@@H]21 | 0.3 | 0.2 | -2.9 | 1.3 | 3.8
Cc1oc(-c2ccccc2F)nc1CSCC(=O)NCCc1ccccc1 | x | x | 10.3 | x | x
Cc1cc(N2CCN(C)CC2)nc2ccc(NC(=S)NCCCN3CCc4ccccc4C3)cc12 | -14.1 | 0.5 | -29.1 | -3.1 | 34.1*
Cc1nnc(NC(=O)c2ccc(S(=O)(=O)N3CCCCCC3)cc2)o1 | -16.6 | 0.2 | 10.0 | -2.6 | 0.3
COc1ccc(C)cc1NC(=O)NCc1ccc(F)cc1 | -22.3 | -0.7 | -20.3 | -5.7 | 52.8*
CCOc1ccc(Cc2onc3c2C(=O)CC(C)(C)C3)cc1OCC | 2.6 | -0.9 | 37.8* | 0.6 | 0.8
Cc1ccc2nc(N3CCC(C(=O)N4CCN(c5cccc(Cl)c5)CC4)CC3)[nH]c2c1 | x | -0.1 | 3.6 | x | x
CCOC(=O)C1(CCc2ccccc2)CCN(Cc2cccc3nccnc23)CC1 | -6.6 | -1.4 | -24.3 | -4.3 | 65.3*
CCn1nc(C(=O)OCC(=O)N(CCC#N)c2ccccc2)c2ccccc2c1=O | -19.0 | 0.1 | 14.2 | -4.9 | -18.1
O=C(CN1CCN(c2ccccn2)CC1)Nc1cccc(C(F)(F)F)c1 | -9.6 | 24.2 | -31.5 | 2.2 | 48.2*
SMILES | D2 PAM-1 | D2 ag-1 | D2 PAM-2 | D2 ag-2 | D2 antag
COC(=O)c1ccc(-c2ccc(/C=N/N3C(=O)C4C5C=CC(C6CC56)C4C3=O)o2)cc1 (stereo unspecified) | -5.1 | 0.1 | -2.5 | -2.3 | 0.6
O=C(CNC(=O)c1cc(-c2ccccc2)nn1-c1ccccc1)Nc1ccccc1Br | 0.8 | x | x | 1.1 | x
Cn1c(=O)c(/C=C/c2ccc(F)cc2)nc2ccccc21 | -9.5 | 0.3 | 4.6 | -1.8 | 7.6
COc1ccc(S(=O)(=O)NC2CCCC2)cc1Br | -7.6 | 0.9 | 7.5 | -3.7 | 30.9*
Cc1cccc(C)c1NC(=O)CN1C(=O)N(C)Cc2ccccc21 | -2.3 | 0.1 | -2.5 | 0.3 | 44.9*
O=C1NC(NS(=O)(=O)c2ccccc2)(C(F)(F)F)C(=O)N1c1ccc(F)cc1 (stereo unspecified) | -3.4 | -1.0 | 5.1 | -4.6 | 32.9*
Cn1ccc2c(-c3cccc(C=O)c3)cc3c(c21)C1CCC3O1 (stereo unspecified) | -6.6 | x | x | -4.9 | x
COc1ccc(CCNC(=O)c2ccc3nc(-c4ccco4)c(-c4ccco4)nc3c2)cc1OC | 60.7* | 6.0 | 10.1 | 9.5 | -5.7
Cc1ccc(NC2CCCN(C(=O)c3cccc(-c4ncc[nH]4)c3)C2)cc1C (stereo unspecified) | -3.5 | 0.8 | -0.2 | 0.7 | 10.6
COC(=O)c1cc(S(=O)(=O)n2nc(C)c(Br)c2C)c(Cl)cc1Cl | 53.5* | -0.6 | 4.0 | -2.0 | -10.4
CCOc1ccc(OCCOCCN2CCc3ccccc3C2)cc1 | -44.9 | 12.9 | -20.0 | -0.4 | 68.4*
CCc1nnc(NC(=O)CSc2nnc(Cc3ccccc3)o2)s1 | 0.5 | -0.3 | -1.3 | 1.0 | 6.1
CCC(CC)C(=O)NC12CC3CC(CC(C3)C1)C2 | -2.4 | -1.9 | 25.0 | -2.4 | 32.5*
Cc1ccc(C(=O)N2CCN(Cc3ccc4c(c3)OCO4)CC2)c(Cl)c1 | -8.8 | -0.6 | -29.7 | 2.1 | 72.6*
CN(Cc1ccc(Cl)s1)C(=O)CNC(=O)CNC(=O)c1ccc(Cl)cc1Cl | 0.3 | 0.7 | -4.8 | -2.8 | 10.4
Cc1ccc(C(C(=O)NC2CCCCC2)N(Cc2ccco2)C(=O)Cc2c[nH]c3ccccc23)o1 (stereo unspecified) | 0.0 | -0.9 | -4.7 | -3.6 | 36.1*
c1ccc(-c2cc3nc(NCC4CC4)nc(NCC4CCCCC4)c3s2)cc1 | -36.2 | x | x | 40.9* | x
CC(=O)N1CCc2cc(C(=O)CN3CCN(c4cccc(Cl)c4)CC3)ccc21 | -12.9 | 53.5* | -15.9 | 9.7 | 73.0*
O=C(Nc1cc(Cl)cc(Cl)c1)c1cc(S(=O)(=O)NC2CCCC2)ccc1F | x | 1.1 | -0.2 | x | x
CC(C)CNc1oc(-c2ccco2)nc1C#N | -25.5 | -1.5 | 35.8* | -3.2 | 6.4
CC(CCc1ccccc1)NCC(O)COc1ccccc1 (stereo unspecified) | -8.7 | 34.8* | -30.1 | 5.0 | 55.4*
O=Cc1cc(Cl)ccc1OCCN1CCC(Cc2ccccc2)CC1 | -14.8 | 0.5 | -19.0 | -1.7 | 50.9*
Cc1c(Cl)cccc1NC(=O)N1CCC(CN2CCOCC2)CC1 | x | 0.7 | -13.1 | x | x
O=S(=O)(c1ccc2c(c1)OCO2)N1CCN(c2nnnn2-c2ccccc2)CC1 | -7.0 | 0.7 | 25.6 | -4.0 | 36.2*
CC(C)C[C@@H](C(=O)NC1CCN(Cc2ccccc2)CC1)N1C(=O)N2CCc3c([nH]c4ccccc34)[C@@]2(C)C1=O | -82.6 | 0.8 | -14.7 | -7.9 | 30.9*
Cc1ccc(OCc2ccoc2C(=O)O)cc1C | -5.1 | -0.8 | -4.6 | -0.7 | 30.2*

Screening data deposited in PubChem BioAssay by National Center for Advancing Translational Sciences (NCATS).
